ST2 inh = blocks human ST2 binding to IL-33; Q01638; inhibition, % for hits at 17 µM; 78,000 tested, 2.3% active; AlphaLISA ST2-Fc/biotin-IL-33 interaction, 1 h; in the data active means inhibition above about 30%
Target sequence (Q01638 whole entry, looked up): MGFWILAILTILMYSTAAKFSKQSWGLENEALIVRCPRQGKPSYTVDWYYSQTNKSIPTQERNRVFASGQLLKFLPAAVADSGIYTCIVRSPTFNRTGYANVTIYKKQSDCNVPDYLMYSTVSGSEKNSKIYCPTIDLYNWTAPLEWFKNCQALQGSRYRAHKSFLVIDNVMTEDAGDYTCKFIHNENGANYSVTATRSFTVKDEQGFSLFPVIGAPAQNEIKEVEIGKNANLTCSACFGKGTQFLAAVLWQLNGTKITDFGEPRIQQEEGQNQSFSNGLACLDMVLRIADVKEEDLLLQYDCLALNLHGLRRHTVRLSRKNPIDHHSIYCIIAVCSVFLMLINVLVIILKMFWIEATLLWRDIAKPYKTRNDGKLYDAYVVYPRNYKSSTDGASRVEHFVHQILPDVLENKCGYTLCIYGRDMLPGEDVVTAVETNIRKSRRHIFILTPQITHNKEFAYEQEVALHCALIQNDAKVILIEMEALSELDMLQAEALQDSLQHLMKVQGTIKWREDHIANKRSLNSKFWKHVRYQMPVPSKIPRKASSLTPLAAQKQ
* hit, by the source's call; i = inactive; ! = not confirmed by another sample. The entries come from a sample that favours hits as a whole.

SMILES	ST2 inh
COc1ccc(-c2c3c(=O)n(C)c(=O)n(C)c3cn2Cc2ccccc2)cc1	i
CCC(C)NC(=O)c1cc2cc3ccc(Cl)cc3nc2o1 (configuration not stated)	31.0%*!
CC(=O)c1ccc(NC(=O)c2ccc3nc(-c4ccco4)c(-c4ccco4)nc3c2)cc1	40.0%*
CN(C)CCSc1nc2ccccc2n1CCc1ccccc1	i
Cc1onc(-c2ccccc2)c1C(=O)Nc1cc2cccc([N+](=O)[O-])c2oc1=O	46.0%*
COc1ccc(OC)c(N=Cc2c(O)c(OC)cc(Br)c2Br)c1	i
O=C(O)c1ccc(C(=O)O)c(-c2ccccc2)c1	i
COc1cc(C2C3=C(CCCC3=O)Nc3[nH]c(=O)[nH]c(=O)c32)cc(OC)c1OC (configuration not stated)	i
Cn1c(=O)[nH]c(=O)c2c1nc(CN1CCN(Cc3ccccc3)CC1)n2Cc1ccc(F)cc1	i
CCOc1ccc(NC(=O)C(c2ccccc2)c2ccccc2)cc1	i
CCCCCCCC(=O)C(C)NC(=O)CCC(=O)O (configuration not stated)	i
Cc1cccn(CC(=O)c2ccc(-c3ccccc3)cc2)c1=N	i
COc1ccccc1N1C(=O)CC(N2CCN(c3ccc(F)cc3)CC2)C1=O (configuration not stated)	i
O=[N+]([O-])c1ccccc1/C=C/c1ccc2cccc(O)c2n1	41.0%*
CCc1nc(N2CCC(C)CC2)c(C#N)c2c1COC(C)(C)C2	i
NS(=O)(=O)c1ccc(NC(=O)c2ccccc2[N+](=O)[O-])cc1	32.0%*
Cc1ccc(-n2c(SCc3ccccc3)nc3c(c2=O)SCC3)cc1	30.0%*!
CC(CCO)Nc1nc2c(c(=O)n(C)c(=O)n2C)n1Cc1ccccc1F (configuration not stated)	i
O=c1c2cnn(-c3ccccc3)c2ncn1Cc1cccnc1	i
CCc1ccc(N2N=C(C)/C(=C/c3ccc(N(C)C)cc3)C2=O)cc1	42.0%*
CCOc1ccc(C2C(C#N)=C(N)Oc3n[nH]c(C)c32)cc1 (configuration not stated)	i
Cc1cc(I)ccc1N1C(=N)SCC1=O	i
C=CCNC(=O)CCCn1c(=O)[nH]c2ccsc2c1=O	i
CCCC(=O)Nc1ccc(Nc2nc(C)cc(Nc3ccc(OC)cc3)n2)cc1	i
Cc1ccoc1C(=O)NCC1CCN(Cc2cnn(C(C)C)c2)C1 (configuration not stated)	i
SMILES	ST2 inh
NC(=O)CSc1oc(-c2ccccc2)nc1S(=O)(=O)c1ccc(F)cc1	i
CC(C)N(C)Cc1nnnn1CC(=O)N(C)Cc1ccnc2ccccc12	i
O=C(NCCCN1CCCCC1)C1CC(=O)N(C2CCCCCC2)C1 (configuration not stated)	i
CC(O)c1nc2ccccc2n1Cc1ccccc1 (configuration not stated)	36.0%*
Cc1cccc(NC(c2ccccc2)c2ccc3ccc(C)nc3c2O)n1 (configuration not stated)	36.0%*
O=C(Nc1ccccc1C(=O)O)c1ccccc1	33.0%*
COc1ccc(-c2nnc(NC(=O)C(F)(F)F)s2)cc1OC	i
O=C(NC1CC1)c1ccc2c(c1)N(Cc1ccc(Cl)cc1)C(=O)CS2	i
CCN(CC)c1ccc(CNc2ccc3c(c2)ncn3C(C)(C)C)cc1	40.0%*
Cc1ccc(S(=O)(=O)N2CCN(c3ccccc3)CC2)cc1[N+](=O)[O-]	40.0%*
CC(C)CSCCc1ccncc1	i
CN(Cc1ccccc1)C1(C(=O)NCC2CCCCO2)Cc2ccccc2C1 (configuration not stated)	i
CC(C)O[C@H]1CN(C(=O)c2ccccc2N2CCC(=O)NC2=O)C[C@@H]1O	i
CCOc1ccc(NC(=O)COc2ccc(OC)cc2)cc1	i
CCN(CC)c1ccc(C2C3=C(CC(C)(C)CC3=O)Nc3nc(SC)[nH]c(=O)c32)cc1 (configuration not stated)	i
COc1ccc(Oc2coc3cc(OCC(=O)OCCC(C)C)ccc3c2=O)cc1	i
C=CCOc1ccc(C2C(C(=O)OC)=C(C)N=C3SCCC(=O)N32)cc1 (configuration not stated)	i
Cc1cc(C=C2C(=O)N(C)C(=O)N(C)C2=O)c(C)n1-c1ccc(Cl)c(Cl)c1	i
O=C(Nc1nc2ccccc2s1)c1ccc(S(=O)(=O)N2CCOCC2)cc1	i
O=C(NCCO)/C(=C/c1ccc2c(c1)OCO2)NC(=O)c1ccccc1Cl	i
O=C(CC1Sc2ccccc2NC1=O)Nc1ccccc1SC(F)(F)F (configuration not stated)	i
Cc1ccc(C)c(OCC(=O)NCCS(=O)(=O)N2CCCC2)c1C	i
COc1ccc(-c2ccnc(N[C@H]3CO[C@H]4[C@@H]3OC[C@@H]4NC(=O)Nc3cc(OC)cc(OC)c3)n2)cc1	i
O=C1NC(=Nc2ccccc2)SC1Cc1ccccc1 (configuration not stated)	i
CC(C)c1ccc(NC(=O)CSc2nc3ccc(N)cc3s2)cc1	i
SMILES	ST2 inh
COc1ccc(C2CC(=O)C=C(Nc3ccccc3)C2)cc1 (configuration not stated)	i
O=C(Nc1nc2ccccc2s1)c1ccccc1F	i
COc1ccc(NC(=O)CC2SC(N)=NC2=O)c([N+](=O)[O-])c1 (configuration not stated)	i
O=C1CC(NC2CCN(Cc3ccco3)CC2)CN1CCc1ccccc1 (configuration not stated)	i
Cc1ccc(NCCC(=O)c2ccc(C)o2)cc1	31.0%*
Cc1ccc(Cl)cc1N1CCN(C(=O)c2ccc3nc4ccsc4c(=O)n3c2)CC1	i
CC(C)SCCn1nc(C2CCCNC2)n(-c2ccccc2)c1=O (configuration not stated)	i
O=C(Nc1ccc(Nc2ccccc2)cc1)c1ccc(Cl)cc1[N+](=O)[O-]	43.0%*
CCN(CC)c1ccn(-c2nc(-c3ccccc3)oc2-c2ccccc2)c(=O)n1	i
CC(=O)NC(=O)c1cc2ccccc2oc1=Nc1ccc(F)cc1	i
COc1ccc(C(=O)O/N=C(/N)Cc2ccc(Cl)cc2)cc1	i
CCc1ccc(CN2CCN(CC=C(C)C)C(CCO)C2)o1 (configuration not stated)	i
Cc1ccc(/C=C2\N=C(c3ccccc3C)OC2=O)o1	65.0%*
C=CCNCCCOc1cccc(Br)c1	i
Cc1ccc(C(=O)Nc2ccccc2C(=O)O)cc1	i
Nc1ncnc(Nc2ccc(Cl)cc2C(=O)c2ccccc2)c1[N+](=O)[O-]	i
CC(O)c1nc2ccccc2n1CCCOc1ccccc1 (configuration not stated)	i
CC(=O)c1ccc(NC(=O)c2cc(-c3ccco3)on2)cc1	i
O=C(c1cccc(Br)c1)N1CCOCC1	i
O=C(CSc1nc2c(c(=O)n1-c1ccc(Cl)cc1)SCC2)N1CCc2ccccc21	i
COc1ccc(NC(=O)Nc2ccc(I)cc2)cc1	i
CC(=O)c1c(C)oc2c(Cl)cc(NS(=O)(=O)c3ccc(C)cc3)cc12	i
COc1ccc(OC)c(C(=O)CN2C3=NCCCN3c3ccccc32)c1	i
CC1=CC(C)(C)Nc2ccc(OC(=O)COc3ccc(Cl)cc3)cc21	i
CC1=CC(C)(C)N(C(=O)C(C)N2C(=O)c3ccccc3C2=O)c2cc(C)c(C)cc21 (configuration not stated)	i
Cn1cc(Cl)c(CN2CCCC(Cn3cc(CCO)nn3)C2)n1 (configuration not stated)	i
CCOc1ccc(NC(=O)C(NS(=O)(=O)c2cccs2)C(C)C)cc1 (configuration not stated)	i

Compound activity from PubChem.
